This passage reports sensor-assay potency score (higher = more potent) results from the OligoGym collection.
Note: reference of the scale not given here.

The target of one test is IL7. Kind of test: pooled miR-30 sensor sort-seq; sequence = guide strand. The conditions noted are these: shRNA.
TATCACAATCAGATGATGCTAC had a sensor-assay potency score (higher = more potent) of 0.423.
Same read-out and setting: as for TATCTCTTGTAATAGTCTCTTT, the figure is -0.557; as for TTCTAGTAATACAATATGCATT, -1.23; as for TTTATTTTCTTCCAAACTCTTT, -0.524.
The same measure, in the same setting: under TTTTCTTCCAAACTCTTTGTTG stands -0.54; under TTCCTTATTAGCATCACAGATA, -0.731.
TAAAGATTTATTTTCTTCCAAA came in with a sensor-assay potency score (higher = more potent) of -1.11.
On the same count and under the same terms, under TAGGAAACACAAGTCATTCAGT stands 0.00202.
TATTATTGCAACTGATACCTTA: the sensor-assay potency score (higher = more potent) was -0.0538.
For TTGTTTGTATTCATCTTCTAGT, the sensor-assay potency score (higher = more potent) was -0.373.
Turning to TTGTAATAGTCTCTTTAGGAAA, the sensor-assay potency score (higher = more potent) was -1.6.

The next test addresses ILDR2. The description is as above. The conditions noted are these: shRNA.
Consider TGAACAATCGTGATCTCTCTGC, for which the sensor-assay potency score (higher = more potent) was -0.125.
The same measure, in the same setting: under TTGAAGCTACTACTCGAACAGT stands -0.815; under TTATATCTGCCTCTCATCCTTC, -0.505.
Turning to TAATACAGTAATAGAGTCCGCT, the sensor-assay potency score (higher = more potent) was 0.505.
In turn, TTGTCGGGCACTGTGACCTGAA returned a sensor-assay potency score (higher = more potent) of -0.304.
The same measure, in the same setting: under TCTGCATCATGAACAATCGTGA stands -0.116.
On the same count and under the same terms, under TGAACTTCCACTGCACAACTGC stands -0.265.
Consider TAGGACTTGAACTTCCACTGCA, for which the sensor-assay potency score (higher = more potent) was 0.867.
Still for that read-out and setting: as for TAGTACAGGACCTTCATGGAGT, the figure is 0.283; as for TACAGTAATAGAGTCCGCTGTC, 0.133.
The sequence TTCTCTTGCTGAGAGATTGGGC came in with a sensor-assay potency score (higher = more potent) of -0.528.
Same read-out and setting: under TACTACTCGAACAGTCCTCCTG stands 0.188.

In another test the target is IMMP2L. Described as above. The conditions noted are these: shRNA.
Turning to TTCAAAGAAGGCTGCATCGATG, the sensor-assay potency score (higher = more potent) was -1.29.
Same read-out and setting: under TTCAAGAGCAATCACTCTCTTA stands -0.135.
As to TCTTAATGATCTTCTGTTCTGG, the sensor-assay potency score (higher = more potent) worked out at 0.00439.
On the same count and under the same terms, as for AATGATACAATGTCACCACGGT, the figure is 0.432; as for TTGATGTATCTTTTCACCCACC, -0.733; as for TATGGTTCTGACAATATCTCCT, 0.439.
Same read-out and setting: under TAAATATTTCTCGCACAGCATC stands -1.39; under TTCAAAAGCACCACATCAGATG, -0.957.
For ATCGATGCTCCTTCTACTCTTG, the sensor-assay potency score (higher = more potent) was -0.658.
On the same count and under the same terms, as for TCTACTCTTGCCACACAGGCGA, the figure is -0.683; as for TAATGATCTTCTGTTCTGGGTT, -0.0559.
Still for that read-out and setting: under TCAAAATTCCTCACTTTCCAGT stands -0.183.

The target in a further test is INF2. The test is described as above. The conditions noted are these: shRNA.
Turning to TTTCAATCTCGTGCTTCTCGGG, the sensor-assay potency score (higher = more potent) was -0.468.
On the same count and under the same terms, under TCAGTGGTTAGGACATCGCTGG stands -0.678.
With TTCAATCTCGTGCTTCTCGGGA, the sensor-assay potency score (higher = more potent) is -0.3.
On the same count and under the same terms, as for TGTTGTAGCATCAAGGCCGGGC, the figure is -0.171; as for TTGAGGTTCAGGCTCTTCTTGG, -1.01.
